# The sample as a whole holds a higher share of the strongest signals than the screen did.
# B1: Siglec-F (Mus musculus), Q920G3 (protein)
# chain: MRWAWLLPLLWAGCLATDGYSLSVTGSVTVQEGLCVFVACQVQYPNSKGPVFGYWFREGANIFSGSPVATNDPQRSVLKEAQGRFYLMGKENSHNCSLDIRDAQKIDTGTYFFRLDGSVKYSFQKSMLSVLVIALTEVPNIQVTSTLVSGNSTKLLCSVPWACEQGTPPIFSWMSSALTSLGHRTTLSSELNLTPRPQDNGTNLTCQVNLPGTGVTVERTQQLSVIYAPQKMTIRVSWGDDTGTKVLQSGASLQIQEGESLSLVCMADSNPPAVLSWERPTQKPFQLSTPAELQLPRAELEDQGKYICQAQNSQGAQTASVSLSIRSLLQLLGPSCSFEGQGLHCSCSSRAWPAPSLRWRLGEGVLEGNSSNGSFTVKSSSAGQWANSSLILSMEFSSNHRLSCEAWSDNRVQRATILLVSGPKVSQAGKSETSRGTVLGAIWGAGLMALLAVCLCLIFFTVKVLRKKSALKVAATKGNHLAKNPASTINSASITSSNIALGYPIQGHLNEPGSQTQKEQPPLATVPDTQKDEPELHYASLSFQGPMPPKPQNTEAMKSVYTEIKIHKC
# How the values were obtained:
# Assay in all cases: glycan array binding signal (z-score within array); higher = stronger binding
# Conditions in all cases: glycan notation: IUPAC condensed, linker removed
# [1] = target: GlcNAc(a1-4)Gal(b1-4)GlcNAc(b1-3)Gal(b1-4)GlcNAc
# How it was run: (§1)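 Columns mapping to the same glycan were averaged after glycan names were converted to IUPAC-condensed notation. The data come from 3228 arrays in the Consortium for Functional Glycomics database, limited to those with an available protein sequence. Binding is reported as a within-array Z-score averaged across arrays of one protein sequence and across linkers.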
# [2] = target: GlcNAc(b1-3)Fuc
# How it was run: as §1
# [3] = target: GlcNAc(b1-3)Gal(b1-4)GlcNAc(b1-3)Gal(b1-4)GlcNAc(b1-2)Man(a1-3)[GlcNAc(b1-3)Gal(b1-4)GlcNAc(b1-3)Gal(b1-4)GlcNAc(b1-2)Man(a1-6)]Man(b1-4)GlcNAc(b1-4)GlcNAc
# How it was run: as §1
# [4] = target: GlcNAc(b1-3)Gal(b1-4)GlcNAc(b1-6)[Gal(b1-3)]GalNAc
# How it was run: as §1
# [5] = target: GlcNAc(b1-3)GalNAc
# How it was run: as §1
# [6] = target: Man(a1-3)[Man(a1-6)]Man
# How it was run: as §1
# [7] = target: Neu5Ac(a2-3)Gal(b1-3)GalNAc(b1-4)[Neu5Ac(a2-3)]Gal(b1-4)Glc
# How it was run: as §1
# [8] = target: Neu5Ac(a2-3)Gal(b1-3)[Fuc(a1-4)]GlcNAc(b1-3)Gal(b1-4)[Fuc(a1-3)]GlcNAc
# How it was run: as §1
# [9] = target: Neu5Ac(a2-3)Gal(b1-3)[Neu5Ac(a2-3)Gal(b1-4)]GlcNAc
# How it was run: as §1
# [10] = target: Neu5Ac(a2-3)Gal(b1-3)]Neu5Ac(a2-3)Gal(b1-4)]GlcNAc
# How it was run: as §1
# [11] = target: Neu5Ac(a2-3)Gal(b1-4)GlcNAc(b1-2)Man(a1-3)[GlcNAc(b1-2)Man(b1-4)GlcNAc(b1-2)Man(a1-6)]Man(b1-4)GlcNAc(b1-4)GlcNAc
# How it was run: as §1
# [12] = target: Neu5Ac(a2-3)Gal(b1-4)GlcNAc(b1-2)Man(a1-3)[Neu5Ac(a2-3)Gal(b1-4)GlcNAc(b1-2)Man(a1-6)]Man(b1-4)GlcNAc(b1-4)GlcNAc
# How it was run: as §1
# [13] = target: Neu5Ac(a2-3)Gal(b1-4)GlcNAc(b1-2)Man(a1-3)[Neu5Ac(a2-3)Gal(b1-4)GlcNAc(b1-2)Man(a1-6)]Man(b1-4)GlcNAc(b1-4)[Fuc(a1-6)]GlcNAc
# How it was run: as §1
# [14] = target: Neu5Ac(a2-3)Gal(b1-4)GlcNAc(b1-2)[Neu5Ac(a2-3)Gal(b1-4)GlcNAc(b1-4)]Man(a1-3)[GlcNAc(b1-4)][Neu5Ac(a2-3)Gal(b1-4)GlcNAc(b1-2)[Neu5Ac(a2-3)Gal(b1-4)GlcNAc(b1-6)]Man(a1-6)]Man(b1-4)GlcNAc(b1-4)GlcNAc
# How it was run: as §1
# [15] = target: Neu5Ac(a2-3)Gal(b1-4)GlcNAc(b1-2)[Neu5Ac(a2-3)Gal(b1-4)GlcNAc(b1-4)]Man(a1-3)[GlcNAc(b1-4)][Neu5Ac(a2-3)Gal(b1-4)GlcNAc(b1-4)Man(a1-6)]Man(b1-4)GlcNAc(b1-4)GlcNAc
# How it was run: as §1
# [16] = target: Neu5Ac(a2-3)Gal(b1-4)GlcNAc(b1-2)[Neu5Ac(a2-3)Gal(b1-4)GlcNAc(b1-6)]Man(a1-6)[Neu5Ac(a2-3)Gal(b1-4)GlcNAc(b1-2)Man(a1-3)][GlcNAc(b1-4)]Man(b1-4)GlcNAc(b1-4)GlcNAc
# How it was run: as §1
# [17] = target: Neu5Ac(a2-3)Gal(b1-4)GlcNAc(b1-6)[Neu5Ac(a2-3)Gal(b1-3)]GalNAc
# How it was run: as §1
# [18] = target: Neu5Ac(a2-3)Gal(b1-4)[Fuc(a1-3)]GlcNAc(b1-3)Gal
# How it was run: as §1
# [19] = target: Neu5Ac(a2-3)Gal(b1-4)[Fuc(a1-3)]GlcNAc(b1-3)Gal(b1-4)[Fuc(a1-3)]GlcNAc(b1-3)Gal(b1-4)[Fuc(a1-3)]GlcNAc
# How it was run: as §1
# [20] = target: Neu5Ac(a2-3)Gal6S(b1-4)GlcNAc
# How it was run: as §1
# [21] = target: Neu5Ac(a2-3)Gal6S(b1-4)[Fuc(a1-3)]GlcNAc
# How it was run: as §1
# [22] = target: Neu5Ac(a2-6)Gal(b1-4)GlcNAc(b1-2)[Neu5Ac(a2-6)Gal(b1-4)GlcNAc(b1-4)]Man(a1-3)[GlcNAc(b1-4)][Neu5Ac(a2-6)Gal(b1-4)GlcNAc(b1-4)Man(a1-6)]Man(b1-4)GlcNAc(b1-4)GlcNAc
# How it was run: as §1
# [23] = target: Neu5Ac(a2-6)GalNAc
# How it was run: as §1
# [24] = target: Neu5Gc(a2-3)Gal(b1-4)Glc
# How it was run: as §1
# [25] = target: Neu5Gc(a2-3)Gal(b1-4)GlcNAc
# How it was run: as §1
binder,measurement,setting,value
B1,glycan array binding signal (z-score),[1],-0.146
same,glycan array binding signal (z-score),[2],-0.135
same,glycan array binding signal (z-score),[3],-0.064
same,glycan array binding signal (z-score),[4],-0.15
same,glycan array binding signal (z-score),[5],-0.12
same,glycan array binding signal (z-score),[6],-0.113
same,glycan array binding signal (z-score),[7],3.76
same,glycan array binding signal (z-score),[8],-0.066
same,glycan array binding signal (z-score),[9],2.46
same,glycan array binding signal (z-score),[10],3.65
same,glycan array binding signal (z-score),[11],2.11
same,glycan array binding signal (z-score),[12],1.94
same,glycan array binding signal (z-score),[13],2.76
same,glycan array binding signal (z-score),[14],8.27
same,glycan array binding signal (z-score),[15],5.53
same,glycan array binding signal (z-score),[16],5.76
same,glycan array binding signal (z-score),[17],0.072
same,glycan array binding signal (z-score),[18],-0.088
same,glycan array binding signal (z-score),[19],-0.109
same,glycan array binding signal (z-score),[20],13.2
same,glycan array binding signal (z-score),[21],12.9
same,glycan array binding signal (z-score),[22],-0.097
same,glycan array binding signal (z-score),[23],-0.113
same,glycan array binding signal (z-score),[24],-0.118
same,glycan array binding signal (z-score),[25],-0.126
